Sampled rows, rich in hits. Any-hit rate of the full collection: about 1.2%.
pAkt inh: HTS Assay for Inhibitors of Akt Phophorylation: Primary Screen; Neuro2A IGF-stimulated pAkt S473 HTRF, 20 min; active compounds read low; activity change, % for hits at 50 µM; 360,000 tested, 0.32% active; AID 651550, 2012; in the data active means activity change below about -80%; inconclusive means mostly about -51% to -80%
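Single-point screen (50 µM final compound) in Neuro2A cells stimulated 20 min with 6 nM IGF at 37 deg C. After lysis, Ser473-phosphorylated Akt read by HTRF (ex 330 nm, em 615/665 nm) as the 665/615 ratio.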
Six1-Eya2 inh: qHTS Assay for Inhibitors of the Six1/Eya2 Interaction; activity change, % (concentration not given with the values); 360,000 tested, 0.56% active; AlphaScreen GST-Six1/His-Eya2 binding, biochemical; active compounds read low; AID 651725, 2012; Homeobox protein SIX1 (Homo sapiens) + Protein phosphatase EYA2 (Homo sapiens), …
Target sequence (O00167 whole entry, looked up): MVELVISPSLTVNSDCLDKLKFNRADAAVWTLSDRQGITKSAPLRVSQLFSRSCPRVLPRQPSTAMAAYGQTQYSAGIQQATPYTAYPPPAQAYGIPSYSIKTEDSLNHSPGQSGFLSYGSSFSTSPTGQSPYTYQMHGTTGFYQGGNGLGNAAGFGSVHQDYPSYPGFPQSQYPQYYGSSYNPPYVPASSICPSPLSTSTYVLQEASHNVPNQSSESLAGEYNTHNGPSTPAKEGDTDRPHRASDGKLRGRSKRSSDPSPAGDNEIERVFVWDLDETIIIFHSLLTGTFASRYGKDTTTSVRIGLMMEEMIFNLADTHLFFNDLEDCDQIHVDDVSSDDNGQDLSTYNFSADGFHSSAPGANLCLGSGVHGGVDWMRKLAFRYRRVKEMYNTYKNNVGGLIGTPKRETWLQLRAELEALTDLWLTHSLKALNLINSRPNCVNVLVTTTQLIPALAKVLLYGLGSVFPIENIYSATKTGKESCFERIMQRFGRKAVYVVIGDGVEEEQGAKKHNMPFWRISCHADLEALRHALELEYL
Target sequence (Q15475 whole entry, looked up): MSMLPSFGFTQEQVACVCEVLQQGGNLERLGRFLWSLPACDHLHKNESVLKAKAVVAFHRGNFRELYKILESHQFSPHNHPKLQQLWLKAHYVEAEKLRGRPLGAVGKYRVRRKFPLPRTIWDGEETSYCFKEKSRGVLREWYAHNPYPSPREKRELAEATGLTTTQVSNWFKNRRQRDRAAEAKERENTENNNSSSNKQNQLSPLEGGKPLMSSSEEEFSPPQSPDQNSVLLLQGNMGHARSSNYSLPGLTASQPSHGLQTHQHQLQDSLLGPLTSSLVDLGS
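AlphaScreen luminescence read after one hour at 37 °C in darkness. Pin-transferred compounds met GST-Six1 and His-Eya2 protein (5X stock 250 nM/500 nM) plus glutathione donor and Ni-chelate acceptor beads (5X, 50 ug/mL).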
CtBP-E1A inh: qHTS Assay for Inhibitors of the CtBP/E1A Interaction | CtBP / adenovirus E1A interaction (AlphaScreen) | AlphaScreen GST-E1A/His-CtBP binding, 1536-well; active compounds read low | activity change, % (concentration not given with the values) | 340,000 tested, 0.49% active | AID 651724, 2012
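Homogeneous bead-based format: GST-tagged E1A captured on glutathione donor beads, His-tagged CtBP on nickel acceptor beads; compounds precede bead addition by 2 h at 37 °C.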
CCT chaperon mod: High-Throughput Screening for Modulators of Cytosolic Chaperonin Activity | 360,000 tested, 0.3% active | purified chaperonin ATPase assay, HTRF ADP detection, 30 min | activity change, % (no concentration beside the values), hits read low | AID 651819, 2012; in the data active means activity change below about -30%
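Enzyme 40 or 20 nM (batch-dependent) in Tris pH 7.4/KCl/MgCl2/DTT; cpd 76 uM single point; ATP 10 uM; 30 min 37 °C; Transcreener ADP HTRF detection, 30 min RT; ratio 665/615.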
* hit, by the source's call; i = inactive; ? = inconclusive; . = no result shown. Unless noted, no stated cut-off is given here; in the data, active means activity change below about -65%; inconclusive means mostly about -30% to -63%; inactive means weaker than that. On the % scale 0 is the no-effect control and ±100 the full control effect.

SMILES | pAkt inh | Six1-Eya2 inh | CtBP-E1A inh | CCT chaperon mod
CC1C(=O)N2CCCc3cc(S(=O)(=O)NCc4ccccc4Cl)cc1c32 (stereo not given) | i | 5 | 1 | 1
NC(=O)c1nnsc1-c1ccco1 | i | -2 | 4 | -1
Cc1ccc(C)n1C1CCS(=O)(=O)C1 (stereo not given) | i | 8 | 2 | -4
Cc1ccccc1NC(=O)CSc1nnc(-c2ccccc2)n1-c1ccccc1 | -98%* | -10 | -10 | 0
CC(=O)NC12CC3CC(C1)CC(C(=O)OCC(=O)Nc1ncc(Cl)cc1Cl)(C3)C2 | i | 1 | -3 | -3
CC1CC(C)C(=O)C(C(CC2CC(=O)NC(=O)C2)OC(=O)CC(=O)c2ccccc2)C1 (stereo not given) | i | 0 | 1 | -1
CN1CCN(c2ccccc2NC(=O)c2sc3ccccc3c2Cl)CC1 | i | 1 | -3 | -2
CS(=O)(=O)N1CCC(C(=O)Nc2ccc(Cl)cc2Cl)CC1 | i | 5 | 5 | -2
COc1ccccc1-c1nc(-c2ccc(C)nc2OC)no1 | -109%* | 11 | -7 | -1
Cc1ccccc1C(=O)/C(C#N)=N/Nc1c(C)n(C)n(-c2ccccc2)c1=O | i | -68* | -70* | -1
O=c1cc[nH]c2c1ccc1c(=O)cc[nH]c12 | i | -75* | -86* | 1
Cc1nc2ccccc2c(=O)n1NC(=O)c1ccc(Cl)c(Cl)c1 | i | -7 | . | -2
Cc1nnc(SCC(=O)NCc2ccccc2Cl)[nH]c1=O | i | 5 | 4 | -2
O=C(c1ccc2c(c1)OCO2)N1CCN(S(=O)(=O)c2ccc(Cl)cc2)CC1 | i | -21 | -1 | 1
CC(OC(=O)CN(C)S(=O)(=O)c1ccc(Cl)cc1)C(=O)Nc1cccc(Cl)c1 (stereo not given) | -98%* | 21 | 0 | 2
COC1=C(Nc2ccccc2)C(=O)c2ccccc2C1=O | i | -83* | -67* | -1
Nc1ccccc1C(=O)N1O[C@@H]2C=C[C@H]1CC2 | i | -6 | 6 | -2
CC(C)(C)n1ncc2c(=O)n(CC(=O)c3ccccc3)cnc21 | -115%* | -1 | 5 | -1
COc1ccc(CNCCCC(=O)Nc2c(Cl)ccc(C)c2Cl)cc1OC | i | -8 | -6 | -48*
O=c1[nH]cc(COCc2ccccc2)c(=O)[nH]1 | i | 0 | 3 | 0
CCOC(=O)CSc1nc(C(C)C)nc2ccccc12 | i | 13 | 3 | -43*
Cc1ccc(OCCCC(=O)N2CCN(S(=O)(=O)c3cccc(F)c3)CC2)cc1 | i | -3 | -1 | -3
O=C(CCCCC(=O)NN=Cc1ccccc1O)NN=Cc1ccccc1O | i | -15 | -13 | -1
Cc1nc(C(F)(F)F)c(C(=O)N/N=C(\N)c2ccccn2)s1 | i | -77* | -92* | 0
Cc1ccc(OCc2nnc(SCC(=O)c3ccccc3)n2-c2ccccc2)cc1 | i | 12 | 30 | -56*
SMILES | pAkt inh | Six1-Eya2 inh | CtBP-E1A inh | CCT chaperon mod
CCCC(=O)NC(c1cccc([N+](=O)[O-])c1)c1ccc2cccnc2c1O (stereo not given) | i | -91* | ? | 1
CC(CC12CC3CC(CC(C3)C1)C2)NCc1ccccc1O (stereo not given) | i | -9 | -7 | 0
Cc1ccc2cc(C3CC(c4ccco4)=NN3C(=O)CCCC(=O)O)c(Cl)nc2c1 (stereo not given) | i | 2 | . | 0
O=C(COc1cc2oc(=O)c3c(c2cc1Cl)CCC3)NCC(O)c1ccccc1 (stereo not given) | i | -6 | -3 | 0
COc1ccc(-c2nc3ccccc3[nH]2)cc1 | i | 2 | 14 | 1
O=C(COC(=O)C1CCC1)NCc1ccc(Cl)cc1Cl | i | 4 | 6 | 1
COc1ccc(OC)c(NC(=O)Cn2c(CCC(=O)O)ccc2-c2cccs2)c1 | -119%* | -6 | -6 | -1
COCCCNC(=O)c1c(-c2ccccc2)noc1C | . | 8 | 8 | -1
O=C(CSc1n[nH]c(-c2ccccn2)n1)Nc1ccc(Cl)cc1 | i | -91* | -92* | 1
COc1cc(/C=C\C(=O)OCn2nnc3ccccc3c2=O)cc(OC)c1OC | i | 5 | -4 | -36*
CNc1nc(-c2ccc(S(=O)(=O)N3CCCCC3)cc2)cs1 | i | -3 | . | -1
Cc1nc2nc(Cc3ccccc3)[nH]n2c(=O)c1Cl | -114%* | 3 | 10 | 0
COc1ccc(Nc2c3c(nc4ccccc24)CCCC3)cc1OC | i | -7 | -20 | 0
O=C(CSc1ncnc2c1oc1ccccc12)Nc1cccc(C(F)(F)F)c1 | i | -3 | 1 | 1
COc1ccc(N2CCN(C3CCCN(S(=O)(=O)c4ccc(C)cc4C)C3)CC2)cc1 (stereo not given) | i | ? | -66* | 1
O=C(CSc1n[nH]c(-c2ccccn2)n1)Nc1ccc(F)cc1 | i | ? | -95* | -1
CCc1nnc(NC(=O)c2cc(Cl)ccn2)s1 | i | -77* | -93* | 1
CCC(=O)N1c2ccccc2[C@@H](N(C(C)=O)c2ccccc2)C[C@H]1C | i | 0 | 0 | -79*
NNC(=O)Cc1cccc2ccc(Cl)cc12 | i | -2 | 2 | 1
O=C(NC(C(=O)N/N=C/c1cccc2ccccc12)c1n[nH]c(=O)c2ccccc12)c1ccccc1 (stereo not given) | i | -14 | -15 | -4
O=C(CSc1n[nH]c(-c2ccc(Cl)cc2Cl)n1)Nc1ccccn1 | i | -16 | -14 | -1
c1cncc(-c2nc(NCCCn3ccnc3)c3ccccc3n2)c1 | i | -73* | -11 | 0
CN(C)c1ccc(C=c2c3cc(O)ccc3n3c2cc(-c2ccccc2)[n+]3C)cc1 | i | -74* | 12 | -2
CN(Cc1ccccc1)c1nc2c(c(=O)[nH]c(=O)n2C)n1CCOc1ccccc1 | -124%* | -9 | 5 | -3
O=C(O)COc1ccccc1C(Nc1cccnc1)c1cc(Cl)c2cccnc2c1O (stereo not given) | i | -67* | -91* | -2

Screening results (PubChem)
